Most compounds without a hit are left out; they make up all but 7.4% or so of the library.
CRE Fsk mod = alters forskolin-stimulated CRE reporter signaling in CHO cells. CHO CRE-bla reporter (cAMP response element driving beta-lactamase), forskolin EC10, beta-lactamase ratio. Potency, µM (titrated, usually from 38.2 µM), hits mostly activators. hit rate 2.5% among 71,000; active = well fitted activation curve with a large enough effect in the signal ratio, with a control signal flat, not every such curve was filed as active; inconclusive = small, poorly fitted or top-dose-only effect, or effect the other way, or a change in a side signal; the % refers to the signal ratio
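Modulation of forskolin signalling: compounds in titration series added with EC10 NKH 477 to CHO cells carrying a CRE-driven beta-lactamase reporter, 3 h, 37C. CCF4 FRET ratio (460/530 nm, ex 405 nm) gives %activity and AC50.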
HEK293 cAMP cs = counter-screen for TSHR agonists: cAMP increase in parental HEK293 | parental HEK293 CNG cAMP sensor, membrane potential fluorescence | Potency, µM (top dose mostly 57.1 µM), hits mostly activators | hit rate 2.5% among 73,000 | AID 938; also: nearly all actives have a fitted effect of over 55% in size
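Parental HEK 293 cells stably expressing a modified CNG channel (no TSHR) report cAMP rise as membrane depolarization. Membrane potential dye with 100 uM RO 20-1724 was loaded for 60 min at room temperature, then compound added for 30 min; fluorescence read at 590 nm.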
ERK AVP block = blocks ERK signaling stimulated by vasopressin; hit rate 0.99% among 72,000; Potency, µM (titrated, usually from 57.5 µM), hits mostly inhibitors; HEK293-V1b, vasopressin-stimulated pERK AlphaScreen; also: nearly all actives have a fitted effect of over 55% in size
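qHTS, compounds titrated on V1b-expressing HEK293 cells. Preincubation 30 min at 37C, vasopressin 25 nM for 5 min, lysis 10 min, bead incubation 5 hr at room temperature.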
Tau filament bind = binds recombinant human tau filaments. recombinant tau filaments, thioflavin S fluorescence, 15 h; filaments grown with octadecylsulfate alongside compound. Potency, µM (doses to about 57.1 µM). hit rate 2% among 71,000. AID 596;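 also: actives lower thioflavin S fluorescence by blocking filaments or displacing dye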
Target sequence (P10636 whole entry, looked up): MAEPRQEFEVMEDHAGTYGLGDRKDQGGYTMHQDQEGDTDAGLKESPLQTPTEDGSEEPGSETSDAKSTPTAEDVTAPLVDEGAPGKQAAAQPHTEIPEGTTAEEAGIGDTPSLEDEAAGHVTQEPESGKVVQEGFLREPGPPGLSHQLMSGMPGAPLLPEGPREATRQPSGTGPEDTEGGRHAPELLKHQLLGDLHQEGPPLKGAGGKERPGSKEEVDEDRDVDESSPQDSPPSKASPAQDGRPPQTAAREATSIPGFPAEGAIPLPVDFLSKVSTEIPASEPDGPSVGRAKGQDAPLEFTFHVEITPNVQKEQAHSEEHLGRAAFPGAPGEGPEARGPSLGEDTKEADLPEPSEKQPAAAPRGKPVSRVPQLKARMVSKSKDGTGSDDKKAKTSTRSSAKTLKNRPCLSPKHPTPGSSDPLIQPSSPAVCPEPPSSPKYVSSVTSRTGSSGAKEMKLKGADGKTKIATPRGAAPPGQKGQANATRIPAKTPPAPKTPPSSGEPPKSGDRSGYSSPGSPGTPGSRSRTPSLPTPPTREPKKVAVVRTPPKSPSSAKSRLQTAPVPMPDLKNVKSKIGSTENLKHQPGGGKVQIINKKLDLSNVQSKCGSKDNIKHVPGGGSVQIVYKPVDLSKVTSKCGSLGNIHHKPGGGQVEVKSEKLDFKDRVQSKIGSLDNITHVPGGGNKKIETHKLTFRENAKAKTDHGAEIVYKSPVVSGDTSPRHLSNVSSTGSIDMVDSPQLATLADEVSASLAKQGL
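Recombinant tau protein (human, 1 uM final) plus 30 uM ODS in HEPES pH 7.4 with NaCl, DTT and thioflavine S. Compound present from the start; fluorescence at 510 nm after 15 h, 37 C.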
TSHR agonist = activates the human thyroid stimulating hormone receptor. P16473. HEK293-CNG-TSHR cells (CNG channel as cAMP sensor), membrane potential dye, cAMP. Potency, µM (titrated, usually from 57.1 µM), hits mostly activators. hit rate 0.48% among 73,000. AID 926; active = well fitted activation curve with a large enough effect in the main read-out, with a control signal flat, not every such curve was filed as active; inconclusive = small, poorly fitted or top-dose-only effect, or a change in a side signal; inactive = no such curve, though single readings can be large or run the other way; reference of the percent scale not stated here;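 also: the control signal comes from parental cells without the receptor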
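HEK 293 cells stably expressing TSHR and a cAMP-gated CNG channel; parental CNG-only cells as counterscreen. Cells preloaded 60 min with membrane potential dye plus 100 uM RO 20-1724, then compound 30 min; fluorescence read at 590 nm.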
Hits are given with their value; – = inactive; ? = inconclusive; · = no result shown; [ ] = remark or other dose. Unless noted, calls follow the shape of the dose curve; as a rule, active = well fitted curve in the direction sought with a large enough effect; inconclusive = small, poorly fitted or top-dose-only effect, or another doubt; inactive = no such curve, though single readings can be large; an effect the other way counts as inactive or inconclusive.

SMILES | CRE Fsk mod | HEK293 cAMP cs | ERK AVP block | Tau filament bind | TSHR agonist
COC(=O)c1ccc(NC(=O)CCn2c(=O)oc3ccccc32)cc1 | – | – | – | – | –
O=C(Nc1ccc(C(=O)Nc2ccc(C(=O)Nc3ccc(S(=O)(=O)O)c4cc(S(=O)(=O)O)cc(S(=O)(=O)O)c34)cc2)cc1)Nc1ccc(C(=O)Nc2ccc(C(=O)Nc3ccc(S(=O)(=O)O)c4cc(S(=O)(=O)O)cc(S(=O)(=O)O)c34)cc2)cc1 | – | – | – | ? | –
COC(C1CCCCC1)C(C)C(OCc1cccc(Br)c1)C(C)CO (configuration not stated) | · | –[11.4 µM] | –[11.5 µM] | · | –[11.4 µM]
CCN(C1CCCCC1)S(=O)(=O)c1cc(C)ccc1OC | – | ? | – | – | ?
O=[N+]([O-])c1cccc(/C=N\NC2=CS(=O)(=O)C=C2)c1 | –[7.6 µM] | –[11.4 µM] | –[11.5 µM] | –[11.4 µM] | –[11.4 µM]
CCOc1ccc(-n2c(SCC(=O)Nc3cc(C)on3)nc3c([nH]c4ccccc43)c2=O)cc1 | 1.3µM | – | · | – | –
Cn1cccc1Cc1nnc(SCC(=O)N2CCc3ccccc32)n1CCc1ccccc1 | – | – | 16µM | – | –
N#Cc1nc(-c2ccco2)oc1N1CCN(Cc2ccccc2)CC1 | – | – | – | – | –
CC(C)C[C@@H](CC(=O)N[C@@H](CCCN)CC(=O)N[C@@H]1CCNC[C@H]1C(=O)N[C@H](CC(=O)N[C@@H](CCC(=O)O)CC(=O)O)CC(C)C)NC(=O)[C@@H]1CNCC[C@H]1N | – | – | · | – | –
C=CCOC(=O)COc1ccc2c(C)c(C)c(=O)oc2c1 | ? | – | – | – | –
O=C1CCCC2=C1C(c1ccco1)Nc1ccc3ccccc3c12 (configuration not stated) | – | – | – | 13µM | –
O=C(O)CCCCn1ccc(=O)[nH]c1=O | –[7.6 µM] | –[11.4 µM] | –[11.5 µM] | –[11.4 µM] | –[11.4 µM]
NCCOC[C@H](N)C(=O)O | –[7.6 µM] | –[11.4 µM] | –[11.5 µM] | –[11.4 µM] | –[11.4 µM]
C=Cc1ccccc1C=C | – | – | – | – | –
COc1cc(-c2nnc(COc3ccc4cc(Br)ccc4c3)o2)cc(OC)c1OC | 2.5µM | – | – | – | –
[O-][n+]1onc2c1CCc1c-2nc(-c2ccccc2)n1OCc1ccccc1 | – | 13µM | – | – | ?
Cc1cc(N2CCN(C(=O)c3ccco3)CC2)n2nc(C)c(-c3ccccc3)c2n1 | 7.9µM | – | – | – | –[11.4 µM]
NCc1ccc(C(=O)O)cc1 | –[7.6 µM] | –[11.4 µM] | –[11.5 µM] | –[11.4 µM] | –[11.4 µM]
Cc1ccc(SCN2CCCCC2)cc1 (tested in a mixture with another compound) | –[7.6 µM] | –[11.4 µM] | –[11.5 µM] | –[11.4 µM] | –[11.4 µM]
O=C1SC(SCc2ccccc2)=N/C1=C\c1ccco1 | – | ? | – | ? | ?
CC1CCCCN1C(=O)Cn1c(=O)n(C2CCCCC2)c(=O)c2ccccc21 (configuration not stated) | ? | – | – | – | 16µM
Cc1ccc(C(=O)CSc2nc(C)cc(SCc3nnc(-c4ccccc4)o3)n2)cc1 | – | 7.94µM | – | – | ?
CCn1c(=S)sc2c(=O)n(-c3ccccc3)c(SCC(=O)NCc3ccco3)nc21 | ? | 20µM | – | – | ?
CC(C)c1nc(SCc2ccccn2)c2c(=O)n(C)c(=O)n(C)c2n1 | 5µM | – | · | – | –
O=c1cc(CSc2nnc(-c3cccs3)n2Cc2ccccc2)nc2sc3ccccc3n12 | ? | 10µM | – | – | ?
SMILES | CRE Fsk mod | HEK293 cAMP cs | ERK AVP block | Tau filament bind | TSHR agonist
COc1cc(-c2nnc3sc(-c4ccncc4)nn23)cc(OC)c1OC | 2µM | – | – | – | –[11.4 µM]
O=C(Nc1ccc(Nc2ccccc2)cc1)C1CC1 | – | – | – | 10µM | –
Cc1ccc(C(=O)[C@@H]2[C@@H]3[C@@H](C(=O)[C@@H]4OC[C@H]3O4)[C@@H]3C=Cc4ccccc4N23)cc1 | ? | – | · | 32µM | –
Cn1c(=O)c2c(nc(CN3CCN(c4ccc(F)cc4)CC3)n2Cc2ccccc2F)n(C)c1=O | ? | ? | – | – | ?
COc1cc2c(=O)n(Cc3ccco3)c(=O)n(CC(=O)c3ccc(Br)cc3)c2cc1OC | ? | – | ? | – | –[11.4 µM]
O=C(c1ccccc1)N(Cc1ccccc1)c1ccccn1 | ? | –[11.4 µM] | – | –[11.4 µM] | 3.98µM
C(=N/Nc1nnc2c(n1)[nH]c1ccccc12)/c1cccnc1 | –[7.6 µM] | –[11.4 µM] | –[11.5 µM] | –[11.4 µM] | ?
O=C(O)c1c(Sc2ccccc2)c2cc(Cl)ccc2n1Cc1ccc(Cl)cc1 | · | ? | – | · | ?
O=C(NC1CCCCC1)c1ccc(Cc2nc3ccccc3[nH]2)cc1 | · | – | · | · | –
Cc1nc2ccccc2n1-c1nc(-c2ccco2)cc(C(F)(F)F)n1 | – | 3.2µM | – | – | ?
O=C(O)[C@@H](O)c1ccc(F)cc1 | –[7.6 µM] | –[11.4 µM] | –[11.5 µM] | –[11.4 µM] | –[11.4 µM]
CCOc1cccc(-c2nnc3sc(COc4ccc(C)cc4)nn23)c1 | – | 25µM | – | – | ?
COc1cc(/C=C(\C#N)C(N)=O)cc(CSc2nc3ccccc3s2)c1O | 25µM | – | – | – | –
COc1cc(C2CC(=O)N3CN(c4ccccc4C)CSC3=C2C#N)cc(OC)c1OC (configuration not stated) | – | – | – | – | –
CC1(C)Cc2cccc(OCC(=O)Nc3ccccc3N3CCOCC3)c2O1 | ? | 20µM | – | – | ?
COc1ccc(C(c2nnnn2Cc2ccccc2)N2CCN(c3ccccc3)CC2)cc1 (configuration not stated) | – | ? | – | – | ?
CCC/C=C(\CCC)C(NC(=O)c1cccs1)c1ccc(C(=O)OC)cc1 (configuration not stated) | – | 13µM | – | – | ?
CCCCCC1=C2CNC(CCC)(C(=O)OC)C=C2C(C)C1=O (configuration not stated) | – | ? | – | – | ?
C#CCCCO/N=C1/C[C@@H](O)[C@@H](O)[C@@H]2[C@H]3C(=O)N(c4ccc(F)cc4F)C(=O)[C@@H]3CC[C@H]12 | · | –[11.4 µM] | –[11.5 µM] | · | –[11.4 µM]
COc1ncc2nc(-c3cccs3)c(=O)n(C)c2n1 | 3.2µM | – | – | – | –
NC(N)=N/N=C\c1ccc(O)c(C(=O)O)c1 | –[7.6 µM] | –[11.4 µM] | –[11.5 µM] | –[11.4 µM] | –[11.4 µM]
O=c1sc2ccccc2n1COc1ccccc1 | – | 25µM | – | – | ?
O=C(O)CN(c1ccc(F)cc1)S(=O)(=O)c1ccc2c(c1)OCCO2 | · | – | · | · | –
COc1ccccc1N1C(=O)N(C(C)=O)C2C1Nc1ccccc1N2C (configuration not stated) | – | – | 25.1µM | – | –
COc1cc(NCC[C@@H]2CCCCN2)c2ncccc2c1 | –[7.6 µM] | –[11.4 µM] | –[11.5 µM] | –[11.4 µM] | –[11.4 µM]
Cn1nc(-c2ccc(N3CCOCC3)c(NC(=O)COc3ccccc3)c2)c2ccccc2c1=O | ? | – | – | – | 10µM
CCOc1ccc(-c2nn3c(-c4ccccc4)nnc3s2)cc1 | – | ? | – | – | ?
Nc1ccccc1S[C@@H](C[N+](=O)[O-])c1ccc2c(c1)OCO2 | –[7.6 µM] | –[11.4 µM] | ? | –[11.4 µM] | –[11.4 µM]
Cc1ccc(S(=O)(=O)NC(=O)OC23COCN2COC3)cc1 | –[7.6 µM] | –[11.4 µM] | –[11.5 µM] | –[11.4 µM] | –[11.4 µM]
COc1ccc(CN2C(=O)[C@@H]3C(c4ccccc4Cl)=NO[C@@H]3C2=O)cc1 | ? | – | – | – | ·

Source: PubChem BioAssay (National Center for Advancing Translational Sciences (NCATS))
